In PubChem BioAssay (NCI) one finds growth inhibition data, which are given here for 10 molecules.

Assay [1] in a line: NCI Yeast Anticancer Drug Screen. Data for the rad50 strain (AID 155).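 Also: 0% = growth of vehicle-only cultures of the same strain.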 Conditions: S. cerevisiae rad50 strain growth inhibition, active compounds read high. In outline:
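Relative growth inhibition (compound vs vehicle) was measured in yeast with a defined repair-gene alteration.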

Assay [2] in a line: NCI Yeast Anticancer Drug Screen. Data for the mec2-1 strain (AID 157). Conditions: S. cerevisiae mec2-1 strain, active compounds read high. Put shortly: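 Cells of the genetically defined mec2-1 yeast strain are incubated with test compound. Inhibition of growth is calculated against vehicle-treated controls.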
The nature of assay [3]: NCI Yeast Anticancer Drug Screen. Data for the sgs1 mgt1 strain (AID 161).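 Also: 0% = growth of cultures given vehicle only.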 Conditions: S. cerevisiae sgs1 mgt1 strain, active compounds read high. In outline: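 Test agents were incubated with a DNA-repair-mutant yeast strain. Growth was then read and compared against vehicle-treated controls.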
Assay [4] in a line: NCI Yeast Anticancer Drug Screen. Data for the cln2 rad14 strain (AID 165).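 Also: 0% = growth equal to vehicle treated cultures.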 The note with it: S. cerevisiae cln2 rad14 strain, active compounds read high. Put shortly:
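The screen exposed genetically defined yeast (cln2 rad14) to test compounds and scored growth inhibition relative to vehicle-treated controls.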

The nature of assay [5]: NCI Yeast Anticancer Drug Screen. Data for the bub3 strain (AID 167). Conditions: S. cerevisiae bub3 mutant strain, active compounds read high. Put shortly:
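Screening used yeast with an engineered genetic alteration affecting cell cycle control. Compound-exposed cultures were compared with vehicle cultures, and reduced growth was taken as inhibition.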

The nature of assay [6]: NCI Yeast Anticancer Drug Screen. Data for the mlh1 rad18 strain (AID 175). The note with it: S. cerevisiae mlh1 rad18 strain growth inhibition, active compounds read high. Put shortly: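 Compound-treated yeast growth, normalised to vehicle controls. Strain bears defined DNA repair mutations.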
[7] abbreviates: at 5.0 µM (retest, dose inferred, filed as 0.5).
Where [8] appears, read: at 50.0 µM (retest, dose inferred, filed as 5.0).

SMILES strings stand for the structures. This is part of a sample that, as a whole, favours compounds with a hit. Of some 79,000 tested, about 15% had one in any assay. Values without a mark were called inactive. The source made the active and inactive calls. Rule as the data show it: active = growth inhibition above about 70%; inactive = the rest.

Turning to `O=C(O)c1cccc2c1Oc1c(cccc1C(=O)O)S2`, the growth inhibition in assay [1] (setting [7]) was 3%; in assay [1] (setting [8]) it was 1%; in assay [1] (at 50.0 µM) it was 98.3% (active); in assay [2] (setting [7]), 0%; in assay [2] (setting [8]), 9%; in assay [2] (at 50.0 µM), 98.2% (active). The growth inhibition in assay [3] (setting [7]) was 0%; in assay [3] (setting [8]), 3%; in assay [3] (at 50.0 µM), 98.3% (active); in assay [4] (setting [7]) it was 2%; in assay [4] (setting [8]), 6%; in assay [4] (at 50.0 µM), 98.2% (active). For the same molecule, the growth inhibition was 1% in assay [5] (setting [7]); 1% in assay [5] (setting [8]); 98.8% (active) in assay [5] (at 50.0 µM); 2% in assay [6] (setting [7]); -2% in assay [6] (setting [8]); 98.5% (active) in assay [6] (at 50.0 µM).
For the molecule `S=C(Nc1cc(Cl)cc(Cl)c1)SCc1ccccc1`, the growth inhibition in assay [1] (setting [7]) is 33%; in assay [1] (setting [8]), 78% (active); in assay [1] (at 50.0 µM) it was 99.1% (active); in assay [2] (setting [7]) it was 25%; in assay [2] (setting [8]), 54%; in assay [2] (at 50.0 µM) it was 99.5% (active). Also, the growth inhibition is 30% in assay [3] (setting [7]); 74% (active) in assay [3] (setting [8]); 99.2% (active) in assay [3] (at 50.0 µM); -9% in assay [4] (setting [7]); 48% in assay [4] (setting [8]); 98.7% (active) in assay [4] (at 50.0 µM). The growth inhibition in assay [5] (setting [7]) is 4%; in assay [5] (setting [8]), 68%; in assay [5] (at 50.0 µM) it was 99.2% (active); in assay [6] (setting [7]), 31%; in assay [6] (setting [8]), 82% (active); in assay [6] (at 50.0 µM) it was 99.3% (active).
For `COc1ccc(C2c3cc4c(cc3OC(NCCO)C2C)OCO4)cc1` (stereo not given), the growth inhibition was -3% in assay [1] (setting [7]); 88% (active) in assay [1] (setting [8]); 89% (active) in assay [1] (at 50.0 µM); -43% in assay [2] (setting [7]); 86% (active) in assay [2] (setting [8]); 92.5% (active) in assay [2] (at 50.0 µM). Also, the growth inhibition in assay [3] (setting [7]) is -50%; in assay [3] (setting [8]) it was 82% (active); in assay [3] (at 50.0 µM) it was 90.3% (active); in assay [4] (setting [7]), 5%; in assay [4] (setting [8]), 78% (active); in assay [4] (at 50.0 µM) it was 92% (active). For the same molecule, the growth inhibition was -24% in assay [5] (setting [7]); 95% (active) in assay [5] (setting [8]); 91.2% (active) in assay [5] (at 50.0 µM); -18% in assay [6] (setting [7]); 91% (active) in assay [6] (setting [8]); 88.2% (active) in assay [6] (at 50.0 µM).
In the case of `Cc1ccccc1C(O)(c1ccccc1C)C1(O)CCN(C)CC1`, the growth inhibition is 0% in assay [1] (setting [7]); -3% in assay [1] (setting [8]); 86.2% (active) in assay [1] (at 50.0 µM); -4% in assay [2] (setting [7]); 0% in assay [2] (setting [8]); 96.7% (active) in assay [2] (at 50.0 µM). In addition, the growth inhibition was 2% in assay [3] (setting [7]); -10% in assay [3] (setting [8]); 96.2% (active) in assay [3] (at 50.0 µM); -7% in assay [4] (setting [7]); -11% in assay [4] (setting [8]); 91.8% (active) in assay [4] (at 50.0 µM). Also, the growth inhibition is -4% in assay [5] (setting [7]); -11% in assay [5] (setting [8]); 96.2% (active) in assay [5] (at 50.0 µM); 13% in assay [6] (setting [7]); -2% in assay [6] (setting [8]); 98.7% (active) in assay [6] (at 50.0 µM).
For `Cc1ccc(C(=O)OCCN2CCN(c3ccccc3)CC2)c([N+](=O)[O-])c1OCc1ccccc1`, the growth inhibition in assay [1] (setting [7]) is 30%; in assay [1] (setting [8]), 66%; in assay [1] (at 50.0 µM), 87% (active); in assay [2] (setting [7]), 36%; in assay [2] (setting [8]), 43%; in assay [2] (at 50.0 µM) it was 63.9%. Besides, the growth inhibition in assay [3] (setting [7]) is 25%; in assay [3] (setting [8]), 82% (active); in assay [3] (at 50.0 µM), 89.3% (active); in assay [4] (setting [7]) it was 24%; in assay [4] (setting [8]) it was 64%; in assay [4] (at 50.0 µM), 74% (active). Besides, the growth inhibition was 28% in assay [5] (setting [7]); 70% (active) in assay [5] (setting [8]); 72.7% (active) in assay [5] (at 50.0 µM); 19% in assay [6] (setting [7]); 78% (active) in assay [6] (setting [8]); 90.6% (active) in assay [6] (at 50.0 µM).
`O=C(O)/C(=C/c1ccc(Cl)cc1)c1ccccc1`: the growth inhibition in assay [1] (setting [7]) is -5%; in assay [1] (setting [8]), 23%; in assay [1] (at 50.0 µM), 4.7%; in assay [2] (setting [7]) it was -7%; in assay [2] (setting [8]), 23%; in assay [2] (at 50.0 µM) it was 44.5%. Moreover, the growth inhibition in assay [3] (setting [7]) is -3%; in assay [3] (setting [8]), 27%; in assay [3] (at 50.0 µM), 10.6%; in assay [4] (setting [7]) it was -10%; in assay [4] (setting [8]), 39%; in assay [4] (at 50.0 µM) it was 90.7% (active). For the same molecule, the growth inhibition is -8% in assay [5] (setting [7]); 17% in assay [5] (setting [8]); 9.95% in assay [5] (at 50.0 µM); -5% in assay [6] (setting [7]); 45% in assay [6] (setting [8]); 39.6% in assay [6] (at 50.0 µM).
As to `OC(/C=C/c1ccccc1)(c1ccccc1)c1nc2ccccc2s1` (stereo not given), the growth inhibition in assay [1] (setting [7]) was 35%; in assay [1] (setting [8]), 98% (active); in assay [1] (at 50.0 µM) it was -8%; in assay [2] (setting [7]), 59%; in assay [2] (setting [8]), 98% (active); in assay [2] (at 50.0 µM), 1.95%. For the same molecule, the growth inhibition in assay [3] (setting [7]) is 5%; in assay [3] (setting [8]), 97% (active); in assay [3] (at 50.0 µM), -11.3%; in assay [4] (setting [7]) it was 26%; in assay [4] (setting [8]), 93% (active); in assay [4] (at 50.0 µM) it was -23.1%. Further, the growth inhibition in assay [5] (setting [7]) was 6%; in assay [5] (setting [8]), 98% (active); in assay [5] (at 50.0 µM), -12.8%; in assay [6] (setting [7]) it was 20%; in assay [6] (setting [8]), 96% (active); in assay [6] (at 50.0 µM), -3.45%.
`CCCCCCOC(=O)CCC(=O)OCCCCCC`: the growth inhibition is -7% in assay [1] (setting [7]); -20% in assay [1] (setting [8]); -2.7% in assay [1] (at 50.0 µM); -3% in assay [2] (setting [7]); -20% in assay [2] (setting [8]); 17.9% in assay [2] (at 50.0 µM). The growth inhibition in assay [3] (setting [7]) is -1%; in assay [3] (setting [8]), 15%; in assay [3] (at 50.0 µM), 23.5%; in assay [4] (setting [7]), 32%; in assay [4] (setting [8]) it was 23%; in assay [4] (at 50.0 µM), 41.1%. In addition, the growth inhibition is 16% in assay [5] (setting [7]); 43% in assay [5] (setting [8]); 63.8% in assay [5] (at 50.0 µM); -15% in assay [6] (setting [7]); -9% in assay [6] (setting [8]); 24.1% in assay [6] (at 50.0 µM).
On to `N#CC(C#N)=c1c2nsnc2c(=C(C#N)C#N)c2nsnc12`, for which the growth inhibition was 71% (active) in assay [1] (setting [7]); 88% (active) in assay [1] (setting [8]); -9.1% in assay [1] (at 50.0 µM); 19% in assay [2] (setting [7]); 82% (active) in assay [2] (setting [8]); -1.6% in assay [2] (at 50.0 µM). Besides, the growth inhibition in assay [3] (setting [7]) was 52%; in assay [3] (setting [8]) it was 90% (active); in assay [3] (at 50.0 µM), -9.75%; in assay [4] (setting [7]) it was 55%; in assay [4] (setting [8]) it was 83% (active); in assay [4] (at 50.0 µM), -47.7%. The growth inhibition in assay [5] (setting [7]) was 60%; in assay [5] (setting [8]), 91% (active); in assay [5] (at 50.0 µM) it was -14.2%; in assay [6] (setting [7]), 36%; in assay [6] (setting [8]), 87% (active); in assay [6] (at 50.0 µM), 7.45%.
On to `CCCCCCC1CCC(CCCCCCCC(=O)N2CCN(C)CC2)C(C/C=C/CCCCCCCC(=O)N2CCN(C)CC2)C1CCCCC` (stereo not given), for which the growth inhibition in assay [1] (setting [7]) is 3%; in assay [1] (setting [8]), 93% (active); in assay [1] (at 50.0 µM), 98.8% (active); in assay [2] (setting [7]), -1%; in assay [2] (setting [8]), 75% (active); in assay [2] (at 50.0 µM), 99.3% (active). The growth inhibition in assay [3] (setting [7]) is 1%; in assay [3] (setting [8]), 70% (active); in assay [3] (at 50.0 µM), 99.3% (active); in assay [4] (setting [7]), -1%; in assay [4] (setting [8]), 84% (active); in assay [4] (at 50.0 µM), 92.6% (active). Moreover, the growth inhibition in assay [5] (setting [7]) is 4%; in assay [5] (setting [8]), 90% (active); in assay [5] (at 50.0 µM) it was 98.7% (active); in assay [6] (setting [7]), 6%; in assay [6] (setting [8]), 95% (active); in assay [6] (at 50.0 µM), 98.9% (active).
